Compound activity from PubChem BioAssay.
CtBP-E1A inh: qHTS Assay for Inhibitors of the CtBP/E1A Interaction; CtBP / adenovirus E1A interaction (AlphaScreen); hit rate 0.49% among 340,000; activity change, % (concentration not given with the values); AlphaScreen GST-E1A/His-CtBP binding, 1536-well; active compounds read low; in the data active means activity change below about -65%; inconclusive means mostly about -30% to -63%
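Homogeneous bead-based format: GST-tagged E1A captured on glutathione donor beads, His-tagged CtBP on nickel acceptor beads; compounds precede bead addition by 2 h at 37 °C.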
IL1B secr inh: qHTS for Inhibitors of Inflammasome Signaling: IL-1-beta AlphaLISA Primary Screen | THP-1 LPS/ATP IL-1B secretion, AlphaLISA, 16 h; active compounds read low | activity change, % at 57.5 µM | hit rate 4.7% among 360,000; in the data active means activity change below about -50%; inconclusive means mostly about -30% to -49%
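Secreted IL-1B measured by AlphaLISA bead assay after 16 h compound exposure of THP-1 cells; compounds (final up to 57.5 uM) added 1 h before LPS (250 ng/mL) and ATP (1.25 mM) stimulation; lower signal means less secretion.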
Six1-Eya2 blk: qHTS Assay for Inhibitors of the Six1/Eya2 Interaction | Homeobox protein SIX1 (Homo sapiens) + Protein phosphatase EYA2 (Homo sapiens), … | AlphaScreen GST-Six1/His-Eya2 binding, biochemical; active compounds read low | activity change, % (concentration not given with the values) | hit rate 0.56% among 360,000 | AID 651725, 2012; in the data active means activity change below about -65%; inconclusive means mostly about -30% to -63%
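AlphaScreen with GST-Six1 and His-Eya2 (5X mix: 250 nM and 500 nM), glutathione donor and nickel acceptor beads; buffer 50 mM Tris pH 8.0, 300 mM NaCl, 1 mM TCEP; 1 h at 37 C in the dark.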
TDP1 block: qHTS Assay for Inhibitors of Tyrosyl-DNA Phosphodiesterase (TDP1). Potency, µM (series often up to 130 µM), for inactives: at the top dose activity change, negative = inhibition, hits mostly inhibitors. Tyrosyl-DNA phosphodiesterase 1 (Homo sapiens), Q9NUW8. hit rate 0.28% among 350,000. recombinant TDP1, AlphaScreen DNA substrate cleavage; further: potency means the concentration at half of the fitted maximal effect; nearly all actives have a fitted effect of over 40% in size
Target sequence (Q9NUW8 whole entry, looked up): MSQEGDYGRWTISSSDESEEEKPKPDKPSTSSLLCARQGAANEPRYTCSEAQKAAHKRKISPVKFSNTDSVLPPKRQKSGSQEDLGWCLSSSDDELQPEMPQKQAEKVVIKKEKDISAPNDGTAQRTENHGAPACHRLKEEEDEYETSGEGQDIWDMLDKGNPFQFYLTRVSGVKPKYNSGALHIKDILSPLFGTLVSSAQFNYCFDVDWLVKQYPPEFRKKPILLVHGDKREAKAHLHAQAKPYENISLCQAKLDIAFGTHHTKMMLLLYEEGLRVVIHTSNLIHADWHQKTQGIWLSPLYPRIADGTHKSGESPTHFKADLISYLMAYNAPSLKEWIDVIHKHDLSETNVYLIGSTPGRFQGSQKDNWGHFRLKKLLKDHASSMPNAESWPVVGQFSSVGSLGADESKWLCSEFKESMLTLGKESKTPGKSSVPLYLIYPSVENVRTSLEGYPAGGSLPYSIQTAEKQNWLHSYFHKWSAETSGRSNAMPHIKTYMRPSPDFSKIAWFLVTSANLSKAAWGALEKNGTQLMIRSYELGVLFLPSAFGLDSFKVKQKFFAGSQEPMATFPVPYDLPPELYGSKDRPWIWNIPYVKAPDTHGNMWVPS
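E. coli-derived human Tdp1, 1 nM final. Cpd preinc 15 min RT; substrate 15 nM final, 5 min RT; AS bead mix 10 ug/ml final, 10 min RT. Signal loss = tyrosine-FITC cleavage. No-enzyme wells = max signal.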
TDP1 cell noCPT: qHTS for Inhibitors of human tyrosyl-DNA phosphodiesterase 1 (TDP1): qHTS in cells in absence of CPT; DT40 Tdp1-/- hTDP1 cells, no CPT, ATP luminescence, 48 h; hit rate 15% among 420,000; Potency, µM (doses to about 46.2 µM), for the others: at the top dose activity change, negative = growth inhibition, usual class: inhibitors; further: potency means the concentration at half of the fitted maximal effect; nearly all actives have a fitted effect of over 55% in size
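Chicken DT40 Tdp1-/- cells stably complemented with human TDP1 were seeded at 400 cells/well with DMSO in place of 20 nM camptothecin. After compound pinning, cells grew at least 48 hr at 37 °C; viability read by CellTiter-Glo luminescence.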
DT40 TDP1 CPT: qHTS for Inhibitors of human tyrosyl-DNA phosphodiesterase 1 (TDP1): qHTS in cells in presence of CPT | chicken DT40 Tdp1-/-;hTDP1 cells + 20 nM CPT, ATP luminescence, 48 h | Potency, µM (series often up to 46.2 µM), for the others: top-dose activity change, negative = growth inhibition, most hits filed as inhibitors | hit rate 12% among 420,000; further: potency means the concentration at half of the fitted maximal effect; nearly all actives have a fitted effect of over 55% in size
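Chicken DT40 Tdp1-/- cells complemented with human TDP1, 400 cells/well, exposed to compounds plus 20 nM camptothecin for at least 48 h at 37 C; viability read as ATP content by CellTiter-Glo luminescence.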
* hit, by the source's call; u = inconclusive; x = no result shown; ! = not confirmed by another sample; [ ] = dose if it differs, or a comment. Sampled rows, rich in hits. Any-hit rate of the full collection: about 18%. Unless noted, the call rests on the fitted dose curve; in most records, active means well fitted curve in the direction sought with a large enough effect; inconclusive means small, poorly fitted or top-dose-only effect, or another doubt; inactive means no such curve, though single readings can be large; an effect the other way counts as inactive or inconclusive. On the % scale 0 is the no-effect control and ±100 the full control effect.

SMILES | CtBP-E1A inh | IL1B secr inh | Six1-Eya2 blk | TDP1 block | TDP1 cell noCPT | DT40 TDP1 CPT
Nc1nc(N)c(N=O)c(OCC2CCCCC2)n1 | -13.5 | u | -16.4 | 4.3% | 7.31µM* | 11.6µM*
O=C(/C=C/c1cccc([N+](=O)[O-])c1)NCc1ccco1 | -6.9 | -7.1 | -16.5 | 0.6% | -18.5% | -18.9%
CCOC(=O)C1=C(N)Oc2c(oc(CO)cc2=O)C1c1ccc(F)cc1 (stereo not given) | 0.0 | -2.9 | 8.1 | 0.0% | -25.1% | -29.3%
Cc1ccc2c(C)c(C(=O)N(C)C(C)c3ccon3)oc2c1C (stereo not given) | 1.2 | -9.1 | 4.8 | 2.9%[56.1 µM] | 16.4µM* | u
CCOC(=O)c1c(-c2ccccc2)oc2ccc(O)c(CN3CCOCC3)c12 | -0.5 | 0.0 | 5.1 | 2.2% | 23.1µM* | 23.1µM*
CCC(C(=O)NC1CCCC1)N(C(=O)c1snc(C(N)=O)c1N)c1ccc(OC)cc1 (stereo not given) | 7.7 | 23.2 | 10.9 | 3.1% | 12.9% | u
COC[C@@H]1CCCN1c1ccc2c(c1)O[C@H](COCc1ccccc1)CN([C@@H](C)c1ccccc1)S2(=O)=O | -20.1 | 20.4 | 3.6 | x | 3.66µM* | 2.59µM*
CCCCNC(=O)c1ccc(CS(=O)(=O)c2ccc(C)cc2)o1 | 7.0 | -0.7 | 4.5 | x | -17.8% | -24.3%
Cc1nc(NC(=O)C(C)(C)C)sc1-c1csc(N)n1 | -3.2 | -12.4 | -11.9 | x | 23.1µM* | u
CC(=O)c1ccc(N2CCN(C(=O)CCCn3c(=O)[nH]c4ccc(Br)cc4c3=O)CC2)cc1 | 5.0 | -29.5 | -8.0 | 2.7% | 13µM* | 14.6µM*
CCCc1nc2oc3c(NCc4ccccn4)ncnc3c2c2c1COC(C)(C)C2 | 6.3 | -10.0 | -6.1 | 5.3% | 14.6µM* | 14.6µM*
CN(C)c1ccc(/C=C/c2cc(/C=C/c3ccc(N(C)C)cc3)c3ccccc3n2)cc1 | x | x | x | x | 11.2µM* | u
COC(=O)c1ccc(C2c3c(oc4ccccc4c3=O)C(=O)N2CCCN2CCOCC2)cc1 (stereo not given) | 3.9 | -21.3 | -2.3 | 1.2% | u | 20.6µM*
COc1cccc(CNCc2ccccn2)c1OC | 7.0 | 0.0 | u | -6.2% | 18.4µM* | -21.6%
Cc1nc2sccn2c1CN1CCOc2ccc(CN3CCN(c4ccc(F)cc4)CC3)cc2C1 | x | x | x | x | 2.59µM* | 2.91µM*
COc1ccccc1N1CCN(C(=O)c2cc(-c3ccccc3O)on2)CC1 | -0.7 | 19.3 | 37.0 | 4.9% | 18.4µM* | 20.6µM*
Cc1ccc(NC(=O)c2sc3ncnc(N(C)C4CCCCC4)c3c2C)c(C)c1 | x | x | x | -1.5% | u | u
CNC(=O)C1CCN(S(=O)(=O)c2c(C)noc2/C=C/c2cccc(OC)c2)CC1 | -22.3 | -20.4 | 4.4 | x | -14.8% | 2.5%
CCc1nc2ccc(C(=O)N3CCN(c4ccccc4F)CC3)cc2nc1CC | 1.5 | -10.7 | 4.6 | 2.8% | 5.8µM*! | 20.6µM*
CCOC(=O)C(=O)N(C)c1c(CC)nc2c(OCCC3CCCCC3)cccn12 | 0.0 | -24.5 | 7.5 | x | 18.4µM* | u
COc1ccc2ccc(O)c(CN3CCN(S(=O)(=O)c4cc([N+](=O)[O-])ccc4C)CC3)c2c1 | -27.0 | -7.2 | -16.2 | 2.6% | u | -16.4%
CCOCCCNC(=O)C(c1ccc(Cl)cc1)N(Cc1ccc2c(c1)OCO2)C(=O)CNC(C)=O (stereo not given) | 5.7 | 17.7 | -3.3 | 0.0% | -2.9% | 2.0%
CCOC(=O)c1c(C)n(-c2ccc(OC)cc2)c2ccc(O)c(CN(C)C)c12 | -18.3 | -29.8 | -15.0 | x | 16.4µM* | 25.9µM*
COCCn1c(C)cc(C(=O)CSc2nnnn2C2CCCC2)c1C | 1.0 | 2.5 | -13.8 | 7.0% | 1.7% | -19.8%
Cc1cc2oc3c(c(=O)c2cc1C)C(c1ccc(C(C)C)cc1)N(CCCN1CCOCC1)C3=O (stereo not given) | -7.8 | -3.8 | -7.9 | 2.6% | u | 20.6µM*
SMILES | CtBP-E1A inh | IL1B secr inh | Six1-Eya2 blk | TDP1 block | TDP1 cell noCPT | DT40 TDP1 CPT
CC1(C)CC(=O)C2=C(C1)NC(=O)CC2c1cc(F)ccc1F (stereo not given) | 2.9 | 5.6 | -1.9 | 3.1% | -14.3% | -14.6%
CC1(c2nnc(-c3ccccc3)o2)CC(c2ccc([N+](=O)[O-])cc2)=NO1 (stereo not given) | 8.6 | 9.9 | 9.7 | x | 18.4µM* | u
CCC(=O)c1c[nH]c(C(=O)N2CCN(c3ccccc3)CC2)c1 | 1.6 | 9.1 | 2.8 | 4.9% | -14.4% | 10.4%
CCc1cc[n+](/C(C(=S)Nc2cccc(C)c2)=C(/[O-])c2ccc(C)c([N+](=O)[O-])c2)cc1 | -0.8 | -25.8 | -14.7 | 4.4% | 11.6µM* | 16.4µM*
O=C1NC2(CCCCCCC2)C(=O)N1Cc1ccc(F)cc1 | 2.1 | 21.4 | -1.4 | 2.6% | 5.5% | -2.2%
CN1/C(=C\P(=O)(N(C)C)N(C)C)C(C)(C)c2ccccc21 | -3.3 | -11.1 | -0.3 | 2.0% | 3.66µM* | 5.8µM*
Cc1ccc(/C=C/C(=O)OCC(=O)NCc2ccccc2)o1 | 0.2 | 27.1 | -3.1 | 1.5% | -14.8% | 5.8%
CCN1CCN(C(=O)COCc2cc(-c3ccc4c(c3)OCO4)on2)CC1 | -4.6 | -6.1 | 5.0 | 1.2% | 0.8% | -16.9%
Cc1cc(C)cc(NC(=O)CSc2nc3ccncc3[nH]2)c1 | -2.5 | 26.8 | 4.2 | -2.0% | 16.4µM* | 6.51µM*
COc1ccc2[nH]c(=O)c(CN(C(=O)c3ccncc3)C(C)(C)C)cc2c1 | 18.2 | 13.1 | 14.8 | 1.0% | -13.8% | -5.8%
CN(C)c1ccc(-n2cc3c(=O)n(C)c(=O)n(C)c3c2)cc1 | -28.0 | -9.9 | u | 3.2% | u | u
